Screens from PubChem BioAssay.
HCMV antiviral – inhibitors of human cytomegalovirus. activity change, negative = inhibition, % at 57.5 µM. 410,000 compounds, 4.5% hits. HFF cells, HCMV-luciferase reporter, 72 h; stronger effect = lower value; in the data active means activity change below about -60%; inconclusive means no clear call, values can overlap the other calls; inactive means above about -39%; further: on the % scale 0 is the no-effect control and ±100 the full control effect
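Screen run at 2 compound doses on HFFs infected with reporter HCMV, MOI 1 PFU/cell. Luciferase activity from cell lysates at 72 h post infection gave inhibition relative to buffer-only and Salinomycin wells.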
CHX counter – counter-screen for Shiga toxin inhibitors: cycloheximide protein synthesis inhibition | cell reporter, cycloheximide protein synthesis inhibition counterscreen | max response, % | 300,000 compounds, 12% hits; in the data active means max response mostly above about 13%, no sharp cut-off; inactive means mostly below about 14%; further: read at 38.3 µM for the half of the compounds with a filed dose; 0% is about no effect
Pf growth 48h – P. falciparum growth inhibition at 48 hours (one generation); P. falciparum luciferase growth in erythrocytes, 48 h; Potency, µM (titrated, usually from 28.7 µM), for inactives: at the top dose activity change, negative = inhibition, most hits filed as inhibitors; 310,000 compounds, 5.9% hits; further: potency means the concentration at half of the fitted maximal effect; on the % scale 0 is the no-effect control and ±100 the full control effect
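A one-generation exposure of luciferase-tagged malaria parasites in RPMI 1640/Albumax erythrocyte culture, 37 C and 5% CO2. Inhibition is inferred from decreased luminescence after adding detection reagent.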
Pf growth 96h – P. falciparum growth inhibition at 96 hours | P. falciparum luciferase reporter growth, 96 h | Potency, µM (highest dose often 28.7 µM), for inactives: top-dose activity change, negative = inhibition, most hits filed as inhibitors | 320,000 compounds, 6.9% hits | AID 504834; further: potency means the concentration at half of the fitted maximal effect; on the % scale 0 is the no-effect control and ±100 the full control effect
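Compounds incubated with erythrocytes infected by luciferase-expressing P. falciparum (2% hematocrit, 0.05% parasitemia final) for 96 hours, 37 C in 5% CO2. Growth inhibition scored as decreased luciferase luminescence.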
Shiga inhibitor – inhibitors of Shiga toxin in Vero cells; Vero cells, Shiga toxin protein synthesis inhibition reporter; inhibition, % at 38.7 µM; 290,000 compounds, 9.2% hits; in the data active means inhibition mostly above about 28%, no sharp cut-off; inactive means mostly below about 43%; further: 0% is about no effect
An asterisk follows results filed as active; ? = inconclusive; . = no result shown; [ ] = another dose, or the depositor's remark. Only some compounds are listed: those with a hit (about 20% of all), similar ones and a draw of the others. Unless noted, the call rests on the fitted dose curve; in most records, active means well fitted inhibition curve with a large enough effect; inconclusive means small, poorly fitted or top-dose-only effect, or another doubt; inactive means no such curve, though single readings can be large or run the other way.

SMILES | HCMV antiviral | CHX counter | Pf growth 48h | Pf growth 96h | Shiga inhibitor
CC(C)NC(=O)Nc1cccc(Cl)c1 | 1 | 11 | -6% | 75% | 24
COc1ccc(-c2cc(-c3ccccc3)n[nH]2)c(O)c1 | 123 | 32* | -22% | 23% | 82*
O=S(=O)(NCc1ccccc1)[C@@H]1CC2C=CC1C2 (some centres undefined) | -10 | . | 41% | 40% | .
CCOC(=O)C1CCCN(C(=O)Cn2nc(Cc3cccnc3)c3ccccc3c2=O)C1 (centres undefined) | -3 | -2 | . | 7.4µM* | 11
CCOc1ccc2nc(C)cc(C(=O)O)c2c1 | 0 | -2 | 12% | ? | -12
CCC(C)N(C(=O)CSc1nnc(COc2ccccc2F)n1N)C1CCS(=O)(=O)C1 (centres undefined) | -23 | . | -16% | 14% | .
O=S(=O)(/N=C(/Nc1nc2ccccc2s1)c1ccccc1)c1ccccc1 | 50 | . | 123% | 108% | .
c1ccc(-c2nn[nH]n2)c(Nc2cccc3c2CCCC3)c1 | . | -4 | . | . | -5
COc1ccc(Cl)cc1NC(=S)NCCc1ccc(F)cc1 | . | 5 | -26% | 81% | 15
ClCCn1cnc2c(SCc3ccccc3)ncnc21 | -64* | . | . | . | .
CCN(CC)C(=O)CSc1nc2c(sc(=S)n2-c2ccccc2)c(=O)n1-c1ccc(OC)c(OC)c1 | -68* | -1 | 4.7µM* | 8% | 17
N#CC1=C2SCN(c3ccc(F)cc3)CN2C(=O)CC1c1cccc(F)c1 (centres undefined) | -93* | 4 | . | ? | -15
COc1cccc(Nc2n[nH]c(=S)s2)c1 | -30 | -7 | 51% | 0% | -11
CCc1ccc2n(-c3ccc(OC)cc3)c([S-])c(C(=O)Nc3cc(C)cc(C)c3)[n+]2c1 | 15 | -2 | 13µM* | 8.3µM* | -2
COc1ccc(CNC(=O)Nc2ccc3c(c2)N(C)C(=O)CS3)cc1 | -2 | -6 | -13% | -39% | -10
Cc1ccc(N=C(c2cccs2)N2CCOCC2)cc1 | -7 | 15* | 43% | . | 59*
CC(=O)NCC(=O)NC1CCCc2c1cnn2-c1ccc(C(C)(C)C)cc1 (centres undefined) | -37 | -1 | 4% | ? | -10
CCOC(=O)c1ccc(NC(=O)CN(Cc2ccc(C)cc2)S(=O)(=O)c2ccc(C)cc2)cc1 | 4 | . | . | . | .
Cc1ccc(C#N)c(SCc2nnc(-c3ccc(Cl)cc3)o2)n1 | -91* | 78* | -79% | 22% | 128*
COc1ccc(/C=N/NC(=S)NCc2ccccc2)cc1OC | 25 | -4 | 15% | 52% | 3
O=C(Nc1ccccc1[N+](=O)[O-])C1COc2ccccc2O1 (centres undefined) | 24 | 27* | 133% | 12µM* | 38*
CN(CC(=O)Nc1ccc(Cl)c(C(F)(F)F)c1)C(=O)C1CCC1 | -24 | . | ? | ? | .
O=C(CN(c1ccc(F)cc1)S(=O)(=O)c1ccccc1)NCc1ccco1 | -1 | -4 | -26% | 27% | 24
CCOC(=O)C1CCCN(Cc2cn3c(-c4ccc(Br)cc4)nnc3s2)C1 (centres undefined) | 14 | . | . | . | .
O=C1CCCN1CC(=O)N1CCCC(Nc2cccc(F)c2)C1 (centres undefined) | -27 | 4 | 0% | 22% | 5
SMILES | HCMV antiviral | CHX counter | Pf growth 48h | Pf growth 96h | Shiga inhibitor
COc1ccc(-c2nnc(-c3ccccc3O)o2)cc1 | 77 | 45* | 15% | -27% | 63*
O=C(Cn1c(-c2cccs2)cc2ccccc21)NCc1ccccc1Br | -34 | . | . | . | .
Oc1ccc(-c2n[nH]c(=S)n2-c2ccc3c(c2)OCCO3)cc1 | 16 | 37* | -13% | ? | 59*
COCCNc1nc(-c2cc(-c3ccccc3)on2)cc(C(C)C)n1 | -63* | 9 | ? | ? | -8
O=[N+]([O-])c1ccc(O)c(/C=N/NC2=NS(=O)(=O)c3ccccc32)c1 | 22 | 10 | 2.6µM* | 5%[5.75 µM] | 1
COc1cccc(N2CCN(c3ccc([N+](=O)[O-])cn3)CC2)c1 | -22 | -4 | 2% | 39% | -13
COc1ccccc1N1CCN(c2csc3ccc(Cl)cc3c2=O)CC1 | 13 | . | . | . | .
CC1CCCN(CCCNC(=O)c2cn(C)c3ccc(S(=O)(=O)N(C)C4CCCCC4)cc3c2=O)C1 (centres undefined) | -12 | -2 | 13µM* | 21% | -1
Cc1cnc(C(=O)Nc2ccc(F)cc2)cn1 | 62 | 53* | 184% | 88% | 99*
Cc1ccc(C(NC(=O)NN2CCN(C)CC2)C(Cl)Cl)cc1F (centres undefined) | 19 | 32* | 2% | -2% | 79*
